Results on 109 molecules are retold here after ChEMBL document CHEMBL3988442, “University of Dundee, Small-Polar-MMV Screening Library” (2021).

Molecules are shown by their SMILES. The whole screen tested about 48,000 compounds, of which about 13,000 (27%) showed an effect of 50% or more. This is one part of the list.

The subject of the assay is Wolbachia pipientis. Nature of the assay: Anti-Wolbachia Cell-Based Screen. More on the design: scale not given: in the data most compounds retested in dose-response had high values. In kind it is functional. The conditions noted are these: 5 µM.
For `CCc1ccc(C(=O)Nc2ccc(CC3CC(=O)NC3=O)cc2)s1` (centres undefined), the “Percent Effect” value was -2.558%.
The value for `COC(=O)c1ccc(N2CCN(C(=O)c3ccn(C)c(=O)c3)CC2)cc1` was 7.353%; that for `CCn1c(Cn2cncn2)nnc1C1CCN(Cc2ccncc2)CC1` was -0.7206%.
On to `Cc1nc(CN2CCc3ncnc(C4CCOC4)c3CC2)cs1.O=C(O)C(F)(F)F` (centres undefined), for which the “Percent Effect” value is listed as -5.983%.
In the case of `O=C1Nc2ccccc2NC12CCN(Cc1nnc(C3CC3)o1)CC2`, the “Percent Effect” value turned out to be 10.49%.
The figure for `Cc1nccn1-c1cc(CNC(=O)C(C)(C)C)ccn1` is 9.207%; for `O=C(NCCNc1ccc(C(F)(F)F)cn1)c1ccc(Br)cc1F` it is 1.294%; for `COc1cc2c(nn1)CCN(Cc1noc(-c3ccccc3)n1)C2` it is -2.709%.
For `c1cnc2nc(N3CCc4c(ncn4C4CC4)C3)ccc2n1`, the “Percent Effect” value is recorded as 1.111%.
Turning to `CCN(c1ccc(C(=O)N2CCCC2)cc1)S(=O)(=O)CC`, the “Percent Effect” value turned out to be -7.72%.
Consider `COCCN1CCC2(CC1)CN(Cc1cccc(C)n1)C(=O)CO2`, for which the “Percent Effect” value is listed as 94.2%.
`CCn1ncc2c1CCCC2NCc1csc(COC)n1` (centres undefined): the “Percent Effect” value is listed as 6.958%.
The value for `Cn1cc(C2CC3(CCN(C(=O)c4ccsc4)CC3)NC2=O)cn1` (centres undefined) was -8.602%; that for `COc1ccc(CCC(=O)Nc2cccnc2N2CCCC2)cc1Br` was 3.443%; that for `CC(C)Cc1cc(CNC(=O)c2cccc3c2OCC3)no1` was -12.78%.
With `CCOC1COC2(CCN(S(=O)(=O)c3cccc(F)c3)CC2)C1` (centres undefined), the “Percent Effect” value is reported as -12.88%.
With `CCN1CCc2c(sc3c2C(=O)NC(/C=C/c2ccco2)N3)C1` (centres undefined), the “Percent Effect” value turned out to be 144%.
Turning to `CCCNC(=O)CNc1cc(C(=O)N2CCSCC2)ccc1C`, the “Percent Effect” value was -10.89%.
Regarding `CC(NCCCC#N)c1ccc(-c2ccncc2)cc1` (centres undefined), the “Percent Effect” value is -12.76%.
Take `O=C(c1ccno1)N1CCC2(CC1)C(=O)Nc1ccccc12`: the “Percent Effect” value is 0.1339%.
Take `CN(C)C1CC2(CCN(C(=O)C3(C#N)CC3)CC2)c2ccccc21.O=C(O)C(F)(F)F` (centres undefined): the “Percent Effect” value is reported as 5.959%.
On to `COC(=O)[C@@H]1Cc2[nH]cnc2CN1Cc1cc2ccccc2o1`, for which the “Percent Effect” value is on record as 9.178%.
In the case of `Cc1cc(CNC(=O)N2CCCN(Cc3ccccc3)CC2)no1`, the “Percent Effect” value was 3.243%.
As for `O=C(NCCNC(=O)C1CC1)c1sccc1Br`, the “Percent Effect” value was 0.3352%.
Regarding `O=C(NC1CCN(c2ccc(-c3ccccc3F)nn2)C1)C1CCC1` (centres undefined), the “Percent Effect” value was -17.95%.
As for `CC(C)c1nc(C2CCCN2c2ncc(C(N)=O)cc2Cl)no1` (centres undefined), the “Percent Effect” value was -26.86%.
For `CCOc1cccc2c1OCC(C(=O)NC(C)Cn1cccn1)=C2` (centres undefined), the “Percent Effect” value is -1.745%.
As to `Cc1noc(C)c1CCC(=O)Nc1ccn(C)n1`, the “Percent Effect” value was found to be 102.9%.
`CCn1cc(CNCc2ccc(C(=O)OC)cc2)c(C)n1`: the “Percent Effect” value amounted to 153.8%.
The value for `CCOCC(=O)N1CCCn2c(CN3CCOCC3)nnc2C1` was 89.68%.
Regarding `CC1=NN(c2ccc(C(=O)OCCNC(=O)c3ccncc3)cc2)CC1`, the “Percent Effect” value was 6.071%.
The figure for `O=C1N[C@H]2OCCC[C@H]2[C@H](c2ccc(C(=O)O)cc2)N1` is 126.1%; for `CCCc1nc(C(=O)N2CCN(S(=O)(=O)CC)CC2)cs1` it is 13.9%.
The figure for `CCn1nc(C)c(CN2CCCC(c3ccc(C(=O)O)cc3)C2)c1C` (centres undefined) is 3.316%.
Consider `CC(C)c1nnc(NC(=O)N(C)Cc2ccncc2)s1`, for which the “Percent Effect” value was found to be 78.38%.
Regarding `CC(SCC(=O)NC(N)=O)c1ccccc1F` (centres undefined), the “Percent Effect” value is -3.716%.
The value for `O=C(c1ccsc1)N1CCC(Nc2cccnn2)CC1` was 95.56%; that for `O=c1[nH]c(-c2ccccc2F)nc2c1CCNC2` was -26.1%.
As to `Cc1ccc2c(c1)[C@@H](CC(=O)N(C)C)CCO2`, the “Percent Effect” value stood at 103.2%.
The figure for `CNc1cncc(C2CCCN2Cc2c[nH]cn2)n1` (centres undefined) is -2.81%; for `Cc1cnc(C(=O)Nc2cc(F)ccc2OCC2CCCO2)cn1` (centres undefined) it is -2.263%; for `Cc1cccnc1CC(C)N(C)C(=O)c1ccoc1C` (centres undefined) it is -11.81%.
For `CCc1nc(NC(=O)NCCc2scnc2C)nn1C`, the “Percent Effect” value is listed as 3.208%.
On to `COCCN(C)c1ccc(NCc2ccsc2)nc1`, for which the “Percent Effect” value came to -10.25%.
The value for `CCCC(=O)N1CCC2(CC1)COC2` was -43.8%; that for `Cc1nc(CN2CCC(C(=O)O)(n3ccc(-c4ccco4)n3)CC2)co1` was 4.507%.
For `Cn1nnc2c1CCN(Cc1ccoc1)C2COCc1ccccc1.O=C(O)C(F)(F)F` (centres undefined), the “Percent Effect” value is given as 14.93%.
For `Cc1ccc2c(c1)N(C(=O)C1CCCOC1)CCC2` (centres undefined), the “Percent Effect” value is given as 0.6184%.
As for `Cc1cnc(N)nc1NCCSCc1[nH]cnc1C`, the “Percent Effect” value was -14.55%.
`CS(=O)(=O)N1CCOC2(CCN(c3nccs3)CC2)c2ccccc21`: the “Percent Effect” value is -2.369%.
With `CN(C)c1ccc(NC(=O)NCc2cccnc2N(C)C)cn1`, the “Percent Effect” value was determined as 100.5%.
With `OC[C@@H]1CCCN1c1ccc(-c2nc(CCc3ccccc3)no2)cn1`, the “Percent Effect” value was 1.286%.
As for `Cc1cc(C2CCNCC2)nc(-c2ccsc2)n1.Cl`, the “Percent Effect” value amounted to 168.5%.
As to `CC(C)c1ncc2c(n1)CN(Cc1ccc(C(N)=O)cc1)CC2`, the “Percent Effect” value amounted to -9.095%.
On to `CC(=O)NCCNC(=O)c1ccc(C)c(-n2cccc2)c1`, for which the “Percent Effect” value came out at 112.1%.
The value for `COc1ccccc1CC(=O)NS(=O)(=O)c1ccc(C(N)=O)cc1` was 6.119%; that for `Cc1cccc(NCCNc2ccc(C#N)cn2)n1` was 14.53%.
In the case of `COc1ccc(C(=O)N2CCC3(CC2)c2ccccc2[C@@H](N)[C@@H]3O)cc1`, the “Percent Effect” value is -1.286%.
The value for `CCCc1nc(C)cc(N2CCNC(C(=O)NCc3cccnc3)C2)n1` (centres undefined) was 0.7849%; that for `Cn1ccc(C(=O)N2CCC(Cc3cccc4ncccc34)CC2)n1` was 112%; that for `CS(=O)(=O)N1CCn2c(C(=O)N3CCOCC3)cnc2C1` was -13.12%.
In the case of `CCOCc1nc(-c2cccc(OC)c2OC)n(C2CCN(C)CC2)n1`, the “Percent Effect” value turned out to be 115.7%.
`COCCNC(=O)c1nn(-c2cccc(C(C)C)c2)cc1O`: the “Percent Effect” value was -7.047%.
With `CCCn1nc2c(cc1=O)CN(CCCS(N)(=O)=O)CC2`, the “Percent Effect” value was -2.42%.
For `Cc1ccc(CNCC2CCN(CCO)CC2)cc1`, the “Percent Effect” value is listed as -0.5522%.
With `CS(=O)(=O)CCCNC(=O)Nc1sc2ccccc2c1Cl`, the “Percent Effect” value is -10.11%.
On to `Cc1ccc(CN2CCc3ncc(CNS(C)(=O)=O)n3CC2)o1.O=C(O)C(F)(F)F`, for which the “Percent Effect” value came to -0.4637%.
In the case of `Cc1ccc(C(C)N(C)Cc2nc3c(cnn3C)c(=O)[nH]2)cc1` (centres undefined), the “Percent Effect” value was -5.253%.
Consider `CS(=O)(=O)CCSC1CCN(c2ccccc2F)C1=O` (centres undefined), for which the “Percent Effect” value amounted to -0.4258%.
As to `CN(C)c1ccccc1C(=O)N1CCCC(c2cccc(C(=O)O)c2)C1` (centres undefined), the “Percent Effect” value is 94.85%.
The value for `CN(C)Cc1cnc(C2CCN(C(=O)c3ccc(F)cc3)C2)[nH]1` (centres undefined) was 127.5%; that for `CNc1cccc(C2CCCN(C(=O)c3ccncc3)C2)n1` (centres undefined) was -7.86%; that for `CCn1nnc2c1C(COCCN(C)C)CN(Cc1ccc(C)s1)C2.O=C(O)C(F)(F)F.O=C(O)C(F)(F)F` (centres undefined) was 104.1%.
For `CN(Cc1cccc(C#N)c1)S(=O)(=O)N1CCOCC1`, the “Percent Effect” value is 12.93%.
Regarding `Cc1nc(C)n(CC2CCCN(CC(=O)N3CCCC3)C2)n1` (centres undefined), the “Percent Effect” value is 118.1%.
The value for `CC(=O)N1CCC(c2[nH]ncc2S(C)(=O)=O)CC1` was 87.45%; that for `COCCNC(=O)c1cc(S(=O)(=O)N2CCCC2)cs1` was 6.896%; that for `Clc1ccc2cccnc2c1CN1CCCC(Cn2cncn2)C1` (centres undefined) was -4.204%.
For `COc1c(C)cnc(CNC(=O)CCOCC(C)C)c1C`, the “Percent Effect” value is given as 11.08%.
Consider `CNC(=O)[C@@H](c1ccccc1F)N1CCC[C@H]1C(=O)NC1CC1.Cl`, for which the “Percent Effect” value was 0.6767%.
The figure for `COC1CCCN(C(=O)NCC(F)F)C1` (centres undefined) is -0.267%; for `CCN1C(=O)C[C@@H]2[C@@H]1CCN2S(=O)(=O)c1ccc(OC)cc1` it is 1.644%.
With `Fc1ccccc1CN1C[C@@H]2CN(Cc3cccnc3)CCO[C@@H]2C1.O=C(O)C(F)(F)F.O=C(O)C(F)(F)F.O=C(O)C(F)(F)F`, the “Percent Effect” value turned out to be 0.8548%.
In the case of `O=C(C1CNCCN1C(=O)CCc1cccnc1)N1CCOCC1` (centres undefined), the “Percent Effect” value is 99.11%.
Regarding `Cc1cccc(N2Cc3c(NC4CCCC4)ncnc3N(C)CC2=O)c1`, the “Percent Effect” value was found to be 95.74%.
`CC(NCc1ccccc1CN1CCCC1=O)c1ccc(C#N)cc1` (centres undefined): the “Percent Effect” value is listed as -5.192%.
For `Cc1cc(C(=O)NCCSC2CCCC2)no1`, the “Percent Effect” value is on record as -0.7527%.
Take `CCOCc1cnc2n1CCN(C(=O)c1ccccc1)C2C` (centres undefined): the “Percent Effect” value is reported as 105.6%.
The figure for `CN(Cc1nc2c(cnn2C)c(=O)[nH]1)Cc1ccccc1Cl` is -1.712%; for `CN(Cc1cccs1)C1CCC[C@@H]2CN(C(N)=O)C[C@H]12.O=C(O)C(F)(F)F` (some centres undefined) it is 5.173%.
As for `CCc1ccc(C(C)NC(=O)CN(C)Cc2ccc(C)o2)cc1` (centres undefined), the “Percent Effect” value is 6.981%.
As to `CCN1CC2(CC1=O)CN(C(C)=O)CCN(C(=O)c1ccco1)C2` (centres undefined), the “Percent Effect” value is recorded as 6.232%.
Turning to `O=C(CNc1cc2c(cc1Br)OCCO2)NC1CCS(=O)(=O)C1` (centres undefined), the “Percent Effect” value is given as -16.13%.
Turning to `CCN(C)CC1CCN(S(=O)(=O)c2cc(C)c(F)cc2Cl)C1` (centres undefined), the “Percent Effect” value is 6.524%.
The value for `Nc1cc(-c2cccc3ccnn23)ccn1` was -7.377%; that for `O=C(c1ccccc1F)N1CCN(CCCn2cncn2)CC1` was -12.58%; that for `Cc1ccsc1-c1nccn1CCS(C)(=O)=O` was -15.8%.
With `O=C(NCC1CCCN1CCc1ccccc1)NCC1(O)CCC1` (centres undefined), the “Percent Effect” value is on record as 3.682%.
The figure for `CC(Cc1ccccn1)N(C)C(=O)c1ncc[nH]1` (centres undefined) is -16.95%; for `CC(NC(=O)CNC(=O)OC(C)(C)C)c1ccc(Cl)s1` (centres undefined) it is -4.782%; for `COc1c(CNC2CCc3cc(C)ccc32)c(C)nn1C` (centres undefined) it is 196.3%.
As to `O=C(c1ncc[nH]1)N1CCC(n2cc(-c3cccc(Cl)c3)nn2)CC1`, the “Percent Effect” value is -7.325%.
The value for `Cc1cnn(CC2CCCN2C(=O)c2sccc2-n2cnnn2)c1` (centres undefined) was 107.4%.
The value for `O=C(NC[C@H]1OC[C@@H](NCc2cccs2)[C@@H]1O)N1CCOCC1` was 1.798%; that for `O=C(O)C(F)(F)F.O=C(c1ccccc1)N1CCO[C@@H]2CN(c3cnccn3)C[C@@H]2C1` was -2.123%.
Turning to `CCNc1ccnc(N2CCN(Cc3ncccc3C)CC2)n1`, the “Percent Effect” value is recorded as 0.1311%.
In the case of `CCN(CC1CCOC1)C(=O)c1ccccc1NS(=O)(=O)CC` (centres undefined), the “Percent Effect” value is given as 0.4037%.
With `Cn1ccc2ccnc(CC3CN(C(=O)C4CCC(F)(F)CC4)C3)c21`, the “Percent Effect” value amounted to -0.631%.
`CC(=O)NCCNCC1(O)CCCN(CCC2CCCCC2)C1=O` (centres undefined): the “Percent Effect” value was -25.88%.
